Measurements from PubChem BioAssay AID1159580 (chemical genetic matrix, 2015).
“And” between values parts separate entries of the source, which are not always exact repeats. Equal values may be shown once. In all, about 5,500 compounds went through this assay and about 2,000 (36%) were called active. About 18% were inconclusive and are not listed. No stated cut-off is given here; in the data, active means normalized growth mostly below about 0.91 (no sharp cut-off); inconclusive means no clear call, values can overlap the other calls; inactive means mostly above about 0.92. This is one part of the list.

Experiment: chemical genetic growth profiling, strain panel (AID 1159580);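 further: tested at 20 µM; growth read once vehicle control cultures reached saturation at 30 °C; 1 = growth at the plate median or of vehicle wells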
Conditions: S. cerevisiae deletion strains, growth OD

Measured: normalized growth

CN1CCN2c3ccccc3Cc3ccccc3C2C1 (stereo unspecified)
inactive: locus YAL013W, strain DEP1, stronger effect = lower value 1.01 and 0.984 | locus YAL021C, strain ccr4, stronger effect = lower value 0.97 | locus YAL026C, strain drs2, stronger effect = lower value 0.999 | locus YAL030W, strain snc1, stronger effect = lower value 1 | locus YAL040C, strain CLN3, stronger effect = lower value 1.01 | locus YBL061C, strain skt5, stronger effect = lower value 0.998 | locus YBR009C, strain hhf1, stronger effect = lower value 0.987 | locus YBR021W, strain FUR4, stronger effect = lower value 0.992 | locus YBR023C, strain chs3, stronger effect = lower value 0.994 | locus YBR171W, strain sec66, stronger effect = lower value 1.02 | locus YBR229C, strain ROT2, stronger effect = lower value 1.01 | locus YBR231C, strain swc5, stronger effect = lower value 0.996 | locus YBR279W, strain paf1, stronger effect = lower value 1 | locus YCL011C, strain gbp2, stronger effect = lower value 1 | locus YCL016C, strain dcc1, stronger effect = lower value 0.994 | locus YCL029C, strain bik1, stronger effect = lower value 0.99 | locus YCL061C, strain MRC1 (second series), stronger effect = lower value 0.995 | locus YCL061C, strain MRC1, stronger effect = lower value 0.999 | locus YCL069W, strain vba3, stronger effect = lower value 0.998 | locus YCR088W, strain abp1, stronger effect = lower value 1 | locus YDL005C, strain med2, stronger effect = lower value 1.01 | locus YDL035C, strain GPR1, stronger effect = lower value 1.03 | locus YDL040C, strain nat1, stronger effect = lower value 1 | locus YDL074C, strain BRE1, stronger effect = lower value 1.03 | locus YDL101C, strain DUN1, stronger effect = lower value 1.02 | locus YDL134C, strain PPH21, stronger effect = lower value 1.01 | locus YDL185W, strain tfp1, stronger effect = lower value 0.982 | locus YDL192W, strain arf1, stronger effect = lower value 0.989 | locus YDR001C, strain nth1, stronger effect = lower value 1.01 | locus YDR069C, strain doa4, stronger effect = lower value 0.986 | locus YDR101C, strain arx1, stronger effect = lower value 0.985 | locus YDR137W, strain rgp1, stronger effect = lower value 1.01 | locus YDR150W, strain NUM1, stronger effect = lower value 1.01 and 0.988 | locus YDR159W, strain sac3, stronger effect = lower value 0.988 | locus YDR162C, strain NBP2, stronger effect = lower value 1.05 | locus YDR195W, strain ref2 0.972 | locus YDR297W, strain sur2, stronger effect = lower value 1.01 | locus YDR318W, strain mcm21, stronger effect = lower value 0.979 | locus YDR334W, strain swr1, stronger effect = lower value 1 | locus YDR335W, strain msn5, stronger effect = lower value 1 | locus YDR363W, strain ESC2, stronger effect = lower value 0.983 | locus YDR388W, stronger effect = lower value 0.99 | locus YDR392W, strain spt3, stronger effect = lower value 0.881 | locus YDR502C, strain sam2, stronger effect = lower value 0.982 | locus YEL003W, strain gim4, stronger effect = lower value 0.997 | locus YEL037C, strain rad23, stronger effect = lower value 1 | locus YEL061C, strain CIN8 (second series), stronger effect = lower value 1.01 | locus YEL061C, strain CIN8, stronger effect = lower value 1.01 | locus YER002W, strain NOP16, stronger effect = lower value 0.998 | locus YER015W, strain faa2, stronger effect = lower value 1 | locus YER016W, strain bim1, stronger effect = lower value 0.991 | locus YER110C, stronger effect = lower value 0.985 | locus YER111C, strain swi4, stronger effect = lower value 0.993 | locus YER155C, strain BEM2 (second series), stronger effect = lower value 0.978 | locus YER155C, strain BEM2, stronger effect = lower value 1.01 | locus YER167W, strain BCK2, stronger effect = lower value 1.02 | locus YFR010W, strain ubp6, stronger effect = lower value 1.01 | locus YGL078C, strain dbp3, stronger effect = lower value 0.981 | locus YGL086W, strain mad1, stronger effect = lower value 0.988 | locus YGL167C, strain pmr1, stronger effect = lower value 1 | locus YGL173C, strain kem1, stronger effect = lower value 1.01 | locus YGL227W, strain vid30, stronger effect = lower value 1.01 | locus YGL240W, strain doc1, stronger effect = lower value 0.979 | locus YGL248W, strain PDE1, stronger effect = lower value 1.01 | locus YGL253W, strain hxk2, stronger effect = lower value 1.01 | locus YGR078C, strain PAC10, stronger effect = lower value 1.03 and 1.01 | locus YGR135W, strain pre9, stronger effect = lower value 0.977 | locus YGR229C, strain SMI1, stronger effect = lower value 1.01 and 0.95 | locus YGR252W, strain gcn5, stronger effect = lower value 0.964 | locus YHR013C, strain ard1, stronger effect = lower value 0.939 | locus YHR027C, strain rpn1, stronger effect = lower value 1 | locus YHR030C, strain SLT2, stronger effect = lower value 1.01 and 0.992 | locus YHR079C, strain IRE1 (second series), stronger effect = lower value 0.987 | locus YHR079C, strain IRE1, stronger effect = lower value 0.987 | locus YHR094C, strain hxt1, stronger effect = lower value 0.989 | locus YHR129C, strain ARP1, stronger effect = lower value 1.01 | locus YHR142W, strain chs7, stronger effect = lower value 0.997 | locus YHR200W, strain rpn10, stronger effect = lower value 0.995 | locus YIL066C, strain RNR3, stronger effect = lower value 1.02 | locus YIL073C, strain SPO22, stronger effect = lower value 1.01 | locus YIL125W, strain kgd1, stronger effect = lower value 0.989 | locus YIR030C, strain dcg1, stronger effect = lower value 0.984 | locus YJL092W, strain hpr5, stronger effect = lower value 1 | locus YJL095W, strain BCK1 (second series), stronger effect = lower value 0.999 | locus YJL095W, strain BCK1, stronger effect = lower value 1.01 and 0.988 | locus YJL115W, strain asf1, stronger effect = lower value 1 | locus YJL129C, strain trk1, stronger effect = lower value 0.99 | locus YJL134W, strain LCB3, stronger effect = lower value 1.01 | locus YJL154C, strain vps35, stronger effect = lower value 1 | locus YJL164C, strain tpk1, stronger effect = lower value 0.978 | locus YJL166W, strain qcr8, stronger effect = lower value 0.987 | locus YJL168C, strain set2, stronger effect = lower value 0.991 | locus YJL187C, strain SWE1 (second series), stronger effect = lower value 1.01 | locus YJL187C, strain SWE1, stronger effect = lower value 1 | locus YJR043C, strain POL32, stronger effect = lower value 1 | locus YJR066W, strain TOR1, stronger effect = lower value 0.932
